The source of these data is PubChem BioAssay AID1851 (National Center for Advancing Translational Sciences (NCATS), 2009).

Each structure is given as a SMILES string. Among all 16,000 compounds or so, about 2,600 (16%) were called active. Roughly 20% stayed inconclusive and do not appear here. The call rests on the fitted dose curve; in most records, active means well fitted curve in the direction sought with a large enough effect; inconclusive means small, poorly fitted or top-dose-only effect, or effect the other way; inactive means no such curve, though single readings can be large or run the other way. Only a sample is shown. Numbered stars: 1 amine (or outer) side, 2 acyl side, 3 side chain; on linkers, the order of the positions; unused ones are H or OH. Bridge positions count the residues as written; N and C are the ends. Square brackets hold non-standard residues; d marks the D form. Peptide text beside a SMILES is read from it. I, II: the chains in the order shown. Actinocin(9to1) = Cc1c2oc3c(C)ccc(C(=O)[*:1])c3nc-2c(C(=O)[*:2])c(N)c1=O; aThr = C[C@H](O)[C@H](N)C(=O)O; NMeV = CN[C@H](C(=O)O)C(C)C; Sar = CNCC(=O)O
On the % scale 0 is the no-effect control and ±100 the full control effect.

The target of this experiment is Cytochrome P450 2D6 (Homo sapiens) (UniProt P10635). Nature of the experiment: Cytochrome panel assay with activity outcomes. Particulars: recombinant CYP, pro-luciferin dealkylation, luminescence, p450-cyp2d6; series mostly up to 57.1 µM.
Cytochrome P450 2D6 (Homo sapiens), sequence (P10635 whole entry, looked up): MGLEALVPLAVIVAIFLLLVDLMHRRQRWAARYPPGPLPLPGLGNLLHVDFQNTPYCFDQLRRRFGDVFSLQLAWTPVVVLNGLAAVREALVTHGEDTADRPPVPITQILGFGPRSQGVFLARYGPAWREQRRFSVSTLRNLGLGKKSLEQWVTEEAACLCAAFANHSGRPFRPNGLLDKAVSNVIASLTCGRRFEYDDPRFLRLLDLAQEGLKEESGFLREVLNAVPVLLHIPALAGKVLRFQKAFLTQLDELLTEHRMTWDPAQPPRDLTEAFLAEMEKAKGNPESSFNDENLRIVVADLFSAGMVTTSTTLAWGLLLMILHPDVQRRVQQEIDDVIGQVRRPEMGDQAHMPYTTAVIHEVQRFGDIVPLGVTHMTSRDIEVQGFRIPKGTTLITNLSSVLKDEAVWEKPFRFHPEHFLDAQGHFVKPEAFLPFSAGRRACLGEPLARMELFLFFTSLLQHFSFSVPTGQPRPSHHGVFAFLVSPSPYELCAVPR
One may read the AC50 as the concentration at which the activity in the assay is half-maximal. Take `CC(=O)O[C@]1(C(C)=O)CC[C@@H]2[C@@H]3C=C(Cl)C4=CC(=O)[C@H]5C[C@@H]5[C@]4(C)[C@H]3CC[C@]21C`: the AC50 entry is “inactive”. Consider `Cc1cc(C(=O)OC2CCOC2=O)c2ccccc2n1` (configuration not stated), for which the AC50 entry was “inactive”.

Consider `CC(C)=CCC/C(C)=C/CO/N=C1/C[C@@H](O)[C@@H](O)[C@@H]2[C@@H]3C(=O)N(Cc4ccc5c(c4)OCO5)C(=O)[C@H]3CC[C@H]12`, for which the activity, negative = inhibition was -10.1% [at 11.4 µM] (inactive). `CC(=O)OC[C@@H]1O[C@H](C/C=N\O[C@@H](C)c2cn([C@H]3COC[C@H]3O)nn2)C=C[C@@H]1OC(C)=O`: the activity, negative = inhibition is 10.3% [at 11.4 µM] (inactive). `CC1(C)[C@@H]2CC[C@]1(C)[C@@H](OC(=O)CSC#N)C2`: the activity, negative = inhibition was -15% [at 11.4 µM] (inactive).

For the compound `O=C(CSc1nc2ccccc2s1)c1sc2sc3ccccc3[n+]2c1O`, the activity, negative = inhibition was -14.5% [at 11.4 µM] (inactive). Take `CCc1ccc(OCC(=O)NC(=S)Nc2ccc(C)cc2C)c(Br)c1`: the AC50 result is “inactive”. As for `Cc1c2oc3c(C)ccc(C(=O)N[C@@H]4C(=O)N[C@@H](C(C)C)C(=O)N5CCC[C@@H]5C(=O)N(C)CC(=O)N(C)[C@@H](C(C)C)C(=O)O[C@H]4C)c3nc-2c(C(=O)N[C@@H]2C(=O)N[C@@H](C(C)C)C(=O)N3CCC[C@@H]3C(=O)N(C)CC(=O)N(C)[C@@H](C(C)C)C(=O)O[C@H]2C)c(N)c1=O` (I: [aThr]V[dP][Sar][NMeV] / II: [aThr]V[dP][Sar][NMeV]; ester I:1-I:C, II:1-II:C; linker I:N-II:N via Actinocin(9to1)), the AC50 entry was “inactive”. Consider `CC(/C=C1\N=C(SCc2ccccc2Cl)SC1=O)=C\c1ccccc1`, for which the AC50 entry was “inactive”. Still for that read-out and setting: in the case of `CC(C)C(O)(C#CCN1CCCC1)c1ccccc1` (configuration not stated) it was 14.1 µM (active). Same read-out and setting: in the case of `CC1=CC(C)(C)N(C)C(=O)N1c1ccc(Cl)cc1` it was “inactive”; in that of `CC(=O)NNC(=O)CCC(=O)Nc1ccccc1`, “inactive”; in that of `Cc1ccccc1OCC(=O)NC(=S)Nc1ccc(Br)c(C)n1`, “inactive”. Still for that read-out and setting: in the case of `Cc1ccc(Nc2nc(-c3sc(NC(=O)c4cccc(Cl)c4)nc3C)cs2)cc1` it was “inactive”. As for `Nc1ccc2[nH]cc(CCC(=O)O)c2c1`, the activity, negative = inhibition was 5.9% [at 11.4 µM] (inactive).

For `O=C(c1csnn1)N1CCC2(CC1)CN(c1ccccn1)C2`, the AC50 was 12.6 µM (active). The same measure, in the same setting: next, `Cc1cc(=O)c2c(O)c(O)ccc2o1`: “inactive”. Same read-out and setting: next, `CN1CCCC2(CCN(C(=O)c3cnccn3)CC2)C1`: “inactive”; `CC(C)c1cccc2nc3c(c(C(C)(C)C)c12)Cn1c-3cccc1=O`: “inactive”; `NC(=O)C1(NC(=O)[C@@H]2CC3(CC(c4cccc(NC(=O)c5cc([N+](=O)[O-])cc([N+](=O)[O-])c5)c4)=NO3)CN2C(=O)c2ccccc2)CC1` (some centres not stated): 15.8 µM (active). Take `CC(=O)c1sc(NC(=O)C(C)C)nc1C`: the AC50 entry is “inactive”.

As for `CCCCOC(=O)c1ccc(NC(=S)NC(=O)c2c(Cl)cnn2C)cc1`, the AC50 entry is “inactive”.

For `Clc1ccc(-c2nnc(-c3ccccc3)c(N3CCSCC3)n2)cc1`, the AC50 entry was “inactive”. Still for that read-out and setting: next, `O=C1C2C3C=CC(CC3)C2C(=O)N1/N=C/c1ccccc1O` (configuration not stated): “inactive”; `COc1ccc(-c2csc3c2[N+]2=CCC=C2C3=O)cc1`: 3.16 µM (active). Still for that read-out and setting: in the case of `Cc1c(NC(=S)N/N=C/c2ccc(O)cc2)c(=O)n(-c2ccccc2)n1C` it was “inactive”. On the same count and under the same terms, next, `CC1CCCN(CCCNC(=O)C2CC(=O)N(c3ccc(F)c(Cl)c3)C2)C1` (configuration not stated): 15.8 µM (active). Regarding `CCCN(CCC)CCNC(=O)C1CCCN(S(=O)(=O)c2ccc3c(c2)oc(=O)n3C)C1` (configuration not stated), the AC50 result is “inactive”. Same read-out and setting: in the case of `NOCC(=O)O` it was “inactive”; in that of `Cc1nc(SCC(=O)Nc2c(C)nn(C)c2C)c2cnn(-c3ccccc3)c2n1`, “inactive”; in that of `CCCSc1nc(SCC(=O)NCc2ccccc2)c2c3c(sc2n1)COC(C)(CC)C3` (configuration not stated), “inactive”. The same measure, in the same setting: in the case of `Cc1cc(C)cc(NC(=O)C/C(N)=N/O)c1` it was “inactive”. Same read-out and setting: next, `Cc1cccc(/C(N)=N/OC(=O)CCCN2C(=O)c3ccccc3C2=O)c1`: “inactive”; `Cc1ccc(Sc2c([N+](=O)[O-])ncn2C)cc1`: “inactive”. On to `CCOC(=O)C1CCCN(c2ncnc3c2cnn3-c2ccc(Cl)cc2)C1` (configuration not stated), for which the AC50 result is “inactive”. Still for that read-out and setting: next, `Cc1ccnc2nc(C(=O)OCC(=O)Nc3ccc4c(c3)OC(F)(F)O4)nn12`: “inactive”; `COc1ccc(Nc2cc(=O)n(C3CCCCC3)c(=O)[nH]2)c(OC)c1`: “inactive”.

With `COc1ccccc1C(=O)N1CCN(c2ccccn2)CC1`, the AC50 entry is “inactive”. In the case of `C[C@@H](C1=C(CCN(C)C)Cc2ccccc21)c1ccccn1`, the AC50 was 12.6 µM (active).

For `CCCCCCCCC(=O)NCc1cc(OC)c(O)cc1I`, the AC50 is 7.94 µM (active).

Take `CC1=C(CC(=O)O)c2cc(F)ccc2/C1=C\c1ccc(S(C)(=O)=O)cc1`: the AC50 result was “inactive”. Still for that read-out and setting: in the case of `O=S(=O)(NCCCCCCc1ccccc1)c1cccc2c(Cl)cccc12` it was “inactive”. Still for that read-out and setting: in the case of `Cc1ccc(C)c(S(=O)(=O)NC(CC(C)C)C(=O)O)c1` (configuration not stated) it was “inactive”.

Regarding `CCN(CC)CCN1C(=O)c2cccc3cc(N)cc(c23)C1=O`, the activity, negative = inhibition is -3.81% [at 11.4 µM] (inactive). For `COCCn1c(=O)c(-c2cccs2)nc2cnc(Oc3ccccc3)nc21`, the AC50 entry is “inactive”.

With `CCOC(=O)NC(NC(=O)OCC)C(=O)c1ccc(F)cc1`, the AC50 entry is “inactive”. Still for that read-out and setting: next, `CO[C@]1(NC(=O)CSCC#N)C(=O)N2C(C(=O)O)=C(CSc3nnnn3C)CS[C@H]21`: “inactive”. For the compound `CCCCOc1ccc(C(=O)CCN2CCCCC2)cc1`, the AC50 was 5.01 µM (active). Take `Nc1ccc(N2CCN(C(=O)c3ccco3)CC2)cc1`: the AC50 result is “inactive”.

Turning to `CCOC(=O)c1c(C)n(C)c2ccc(OC(=O)c3ccco3)cc12`, the AC50 result is “inactive”. The same measure, in the same setting: next, `COc1ccc(CNC(=O)c2cnc(C)cn2)cc1`: “inactive”; `CC(C)OC(=O)CSc1nc(-c2ccc(F)cc2)nc2ccc(F)cc12`: “inactive”. On to `FC(F)(F)c1nnc2c(Sc3ccc(Cl)cc3)nc3ccccc3n12`, for which the AC50 result was “inactive”. `C[C@@H](C(=O)Nc1ccc2ccccc2c1)[C@H]1C[C@]1(C)[C@H](NC(=O)Oc1ccc(F)cc1)c1ccccc1`: the AC50 was 2.51 µM (active). Still for that read-out and setting: in the case of `Cc1ccc(-c2csc(N/N=C/c3ccco3)n2)cc1` it was “inactive”. `CCCCN1CCCC[C@H]1C(=O)Nc1c(C)cccc1C`: the AC50 was 0.501 µM (active). For `C[C@@H](CN1CCC(Cc2ccccc2)CC1)[C@H](O)c1ccc(O)cc1`, the AC50 is 1 µM (active).
